# Sampled rows, rich in hits. Any-hit rate of the full collection: about 11%.
# JMJD2A Tudor – qHTS Assay for Inhibitors of JMJD2A-Tudor Domain. AlphaScreen JMJD2A-Tudor / H3K4me3 peptide binding. Potency, µM (top dose mostly 114 µM), for inactives: top-dose activity change, negative = inhibition, hits mostly inhibitors. 390,000 compounds, 4.4% hits. AID 504339, 2011; note: % is set by controls: 0 for no effect and ±100 for the full control effect; nearly all actives have a fitted effect of over 50% in size
# L3MBTL1 block – qHTS Assay for the Inhibitors of L3MBTL1; Lethal(3)malignant brain tumor-like protein 1 (Homo sapiens), Q9Y468; 230,000 compounds, 0.66% hits; AlphaScreen L3MBTL1–H3K9me1 peptide binding; Potency, µM (titrated, usually from 57.1 µM), for inactives: at the highest dose activity, negative = inhibition, hits mostly inhibitors; note: % is set by controls: 0 for no effect and ±100 for the full control effect; nearly all actives have a fitted effect of over 60% in size
#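 AlphaScreen assay: L3MBTL1 (50 nM final) was preincubated 30 min at room temperature with biotinylated H3(1-15)K9me1 peptide (75 nM final), then 30 min with library compounds; streptavidin donor and nickel chelate acceptor beads (10 ug/mL final) added, 30 min dark.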
# BAZ2B inh – qHTS Assay for Inhibitors of BAZ2B; Bromodomain adjacent to zinc finger domain protein 2B (Homo sapiens), Q9UIF8; AlphaScreen BAZ2B-H3K14Ac peptide displacement; Potency, µM (highest dose often 114 µM), for inactives: at the top dose activity change, negative = inhibition, actives largely listed as inhibitors; 360,000 compounds, 4.4% hits; AID 504333, 2011; note: % is set by controls: 0 for no effect and ±100 for the full control effect; nearly all actives have a fitted effect of over 60% in size
#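 BAZ2B (50 nM) with biotin-H3(5-23)K14Ac peptide (50 nM) in PBS pH 7.4, 0.01% Tween-20, preformed 30 min, then compound 30 min at room temperature; top concentration 110uM. AlphaScreen streptavidin donor/nickel chelate acceptor beads (10 ug/mL final), 20 min dark, signal read.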
# HP1b binding inh – HTS for Inhibitors of HP1-beta Chromodomain Interactions with Methylated Histone Tails; Chromobox protein homolog 1 (Homo sapiens), P83916; AlphaScreen HP1-beta / biotin-H3K9me3 peptide binding; Potency, µM (series often up to 114 µM), without a hit: at the top dose activity change, negative = inhibition, most hits filed as inhibitors; 390,000 compounds, 0.56% hits; AID 540317, 2011; note: nearly all actives have a fitted effect of over 70% in size
# Target sequence (P83916 whole entry, looked up): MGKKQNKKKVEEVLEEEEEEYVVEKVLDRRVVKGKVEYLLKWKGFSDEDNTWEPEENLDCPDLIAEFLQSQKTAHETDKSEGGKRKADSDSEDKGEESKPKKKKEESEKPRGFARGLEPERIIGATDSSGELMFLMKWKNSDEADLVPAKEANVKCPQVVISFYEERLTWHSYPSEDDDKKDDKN
#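 HP1-beta protein (50 nM final) preincubated 30 min at room temperature with biotinylated H3(1-18)K9me3 peptide (50 nM) in PBS pH 7.4, 0.01% Tween-20, then compound added for 30 min. AlphaScreen streptavidin donor/nickel chelate acceptor beads (10 ug/mL final), 30 min dark, luminescence read.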
# G9a inh – qHTS Assay for Inhibitors of Histone Lysine Methyltransferase G9a; Histone-lysine N-methyltransferase EHMT2 (Homo sapiens), Q96KQ7; 350,000 compounds, 8.8% hits; Potency, µM (series often up to 102 µM), without a hit: at the top dose activity, negative = inhibition, usual class: inhibitors; G9a H3K9 monomethylation, AlphaScreen, 2 h; note: % is set by controls: 0 for no effect and ±100 for the full control effect; nearly all actives have a fitted effect of over 75% in size
# Target sequence (Q96KQ7 913-1193 limits assumed): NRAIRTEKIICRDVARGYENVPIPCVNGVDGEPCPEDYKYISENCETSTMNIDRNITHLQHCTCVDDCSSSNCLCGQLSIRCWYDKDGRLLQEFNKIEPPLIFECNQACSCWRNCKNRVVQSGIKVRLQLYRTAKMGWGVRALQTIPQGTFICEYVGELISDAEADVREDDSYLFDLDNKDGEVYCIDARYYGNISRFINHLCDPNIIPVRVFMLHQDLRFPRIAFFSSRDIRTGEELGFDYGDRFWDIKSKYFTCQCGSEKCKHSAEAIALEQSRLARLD
#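 AlphaScreen detection with an anti-monomethyl H3K9 antibody quantified product after a 2 h room-temperature reaction containing 500 nM biotinylated H3K9 peptide, 20 µM SAM and 20 nM enzyme, which had been preincubated 15 min with compound.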
# * hit, by the source's call; ? = inconclusive; · = no result shown; ! = not confirmed by another sample; [ ] = another dose, or the depositor's remark. Calls come from the whole dose curve; as a rule, active = well fitted inhibition curve with a large enough effect; inconclusive = small, poorly fitted or top-dose-only effect; inactive = no such curve, though single readings can be large or run the other way. Potency is the fitted concentration of half-maximal effect.
SMILES,JMJD2A Tudor,L3MBTL1 block,BAZ2B inh,HP1b binding inh,G9a inh
COc1cc(C=C(c2nc3ccccc3s2)c2nc3ccccc3s2)cc(OC)c1O,56.2µM*,-27.2%,22.4µM*,?,6.31µM*
Cc1cc(C)nc(NCC(O)CNc2ccccc2Cl)n1 (centres undefined),56.2µM*,21.4%[11.4 µM],-32.0%,13.8%,7.08µM*
Cc1ccc(C)c(OCC(=O)Nc2ccc(S(=O)(=O)Nc3ccccn3)cc2)c1,-23.4%[57.1 µM],-5.1%,-5.2%,-15.8%,50.1µM*
Cc1ccc(S(=O)(=O)NNC(=O)c2ccncc2)cc1,79.4µM*,-1.1%,-1.1%,6.3%,-2.2%
Cc1nc(-c2cccc(NC(=O)c3cccc(S(=O)(=O)N4CCCC4)c3)c2)cs1,-11.1%,4.7%,4.5%,36.7%,10µM*
COc1ccc(/C=C2\SC(=S)N(Cc3cccnc3)C2=O)cc1C,?,0.3%,10µM*,-51.5%,11.2µM*
O=[N+]([O-])c1cc(S(=O)(=O)N2CCOCC2)ccc1N1CCNCC1,-20.5%,0.8%,-5.8%,7.5%,50.1µM*
COc1ccc(C(=O)NCCc2cccc(Cl)c2)cc1OC1CCN(C(C)=O)CC1,-11.0%,·,-0.4%,16.7%,·
CCOC(=O)c1c(C)n(CCOc2ccccc2)c2ccc(O)cc12,-11.2%,·,3.3%,9.8%,3.98µM*
Cc1ccc([N+](=O)[O-])cc1S(=O)(=O)Nc1ccc(-c2ccc(N3CCCC3)nn2)cc1,-26.2%,-7.1%,-0.8%,2.2%,-1.7%[2.33 µM]
COc1cccc(OCc2cc(C(=O)N3CCNC(=O)C3Cc3ccccc3)no2)c1 (centres undefined),-9.8%,·,-15.5%,24.8%,?
CN(C)c1cc(N/N=C\c2ccccc2)nc(N(C)C)n1,?,?,-36.9%,22.2%,-18.0%
CC(=O)c1cc(-c2ccccc2)n(CCC(=O)Nc2ccc(C(C)C)cc2)c1C,-34.0%,·,?,23.3%,?
COCCNCC(=O)Nc1nc(C)cs1,?,2.3%,31.6µM*,14.7%,8.91µM*
CCn1c(CN2CCC(C)CC2)nc2cc(NC(=O)c3ccc([N+](=O)[O-])cc3)ccc21,-11.6%,·,-2.0%,19.9%,-2.7%[59 µM]
C(=N\Nc1nc(Nc2ccccc2)nc(Nc2ccccc2)n1)/c1ccncc1,-17.6%,-15.0%,-22.5%,20.7%,-19.8%
COc1ccc(C(=O)Oc2c(CN3CCOCC3)cc(Cl)c3cccnc23)cc1,?,·,50.1µM*,33.5%,?
CN(Cc1ccccc1)C(=O)c1c[nH]c2ccc(S(=O)(=O)Nc3ccccc3F)cc2c1=O,-25.7%,·,·,24.7%,12.8%[59 µM]
COc1cccc(/C=N/NC(=O)C(=O)N2CCCCCC2)c1O,79.4µM*,·,79.4µM*,42.6%,·
CC(C)c1ccc(NC2CCCN(C(=O)c3cnsn3)C2)cc1 (centres undefined),-22.9%,·,?,0.8%,35.5µM*
Nc1nc(-c2cccs2)c(-c2cccs2)s1,-25.7%,·,?,?,?
CCOc1ccc(-c2csc(C3COc4ccccc4O3)n2)cc1 (centres undefined),6.3%,·,·,25.8%,·
CCCCNc1nc2ccccc2c2nc(-c3ccccc3)nn12,95.3%,·,79.2%,121.8%,115.9%[59 µM]
CN1CCc2c(sc(NC(=O)c3ccco3)c2C(N)=O)C1,-5.8%,·,-9.6%,14.9%,·
CCC(CC)NC(=O)c1ccc(NS(=O)(=O)c2ccc3[nH]c(=O)[nH]c3c2)cc1,-14.1%,·,?,30.4%,·
SMILES,JMJD2A Tudor,L3MBTL1 block,BAZ2B inh,HP1b binding inh,G9a inh
CCn1c(CCNC(=O)c2cccs2)nnc1SCC(=O)Nc1nc(-c2ccccc2)cs1,-26.9%,-3.6%,-6.6%,6.0%,-9.7%[59 µM]
COc1ccc(NC(=O)c2cc(S(=O)(=O)NCCC3=CCCCC3)ccc2F)cc1,-11.3%,·,-1.8%,42.3%,-1.4%[59 µM]
O=C(NNS(=O)(=O)c1ccccc1)c1ccncc1,10µM*,0.0%,11.3%,8.5%,?
CCN1CCN(c2cc(C)c3cc(NC(=S)NCCCOC)ccc3n2)CC1,-12.8%,·,-14.8%,15.0%,?
Cc1ccc(S(=O)(=O)c2cnc(SC(C)C(=O)Nc3ccccc3)[nH]c2=O)cc1 (centres undefined),-19.6%,·,-1.5%,34.9%,-0.1%[59 µM]
COc1ccc(S(=O)(=O)c2cn(C)c3cc(N4CCCC4)c(F)cc3c2=O)cc1,-5.9%,·,-2.3%,11.2%,0.3%[59 µM]
COc1ccc(/C=N/NC(=O)c2[nH]c3ccc(Br)cc3c2-c2ccccc2)c(C(=O)O)c1OC,?,-12.9%,50.1µM*,16.1%[57 µM],?
Cc1cccnc1Nc1nc(-c2ccccc2)cs1,-15.1%,·,-21.4%,7.7%,39.8µM*
CCN1CCN(c2cc3c(cc2F)c(=O)c(S(=O)(=O)c2ccc(OC)cc2)cn3CC)CC1,-24.1%,·,-1.6%,15.7%,-31.4%[59 µM]
CCCCN=C1NN=C(c2ccc3c(c2)OCCO3)CS1,-35.0%,·,·,17.7%,44.7µM*
COc1ccc(-c2nc(CN3CCC(C(=O)NCCCOC(C)C)CC3)c(C)o2)cc1OC,-18.5%,·,-7.9%,26.6%,8.91µM*
COc1ccc(NC(=O)/C(C#N)=C\c2ccc(Br)o2)cc1,56.2µM*,·,?,-32.6%,·
CCN(C[C@H]1N[C@@](C)(C(=O)OC)[C@H]2C(=O)N(Cc3ccccc3)C(=O)[C@@H]12)C(=O)Nc1ccc(F)cc1,-20.5%,6.1%,·,15.5%,·
Cn1cc(C(F)(F)F)nc1-c1ccc(OCC(O)CNCCOc2ccc(O)c(C(N)=O)c2)cc1 (centres undefined),-18.0%,·,-7.6%,14.5%,25.1µM*!
OCCNc1nc(Nc2ccc(O)cc2)nc2ccccc12,?,·,?,-7.4%,?
COc1ccccc1OCCN1C(=O)S/C(=C\c2ccco2)C1=O,-31.2%,-14.3%,?,-31.7%,?
COC(=O)/C(N=Nc1cccc(C(F)(F)F)c1)=C(\C)O,-20.8%,-7.6%,-6.5%,14.2%,2.8%[59 µM]
COc1ccc(-c2nc(C#N)c(NCCc3ccccc3)o2)cc1OC,?,·,44.7µM*,-30.6%,?
COc1cccc(C(=O)Nc2nnc(-c3cccs3)o2)c1,-12.8%,6.5%,?,50.2%,-4.4%
CCOC(=O)N1CCc2c(sc(NCc3ccc(N(CC)CC)cc3)c2C(=O)Nc2cc(OC)ccc2OC)C1,?,·,7.94µM*,?,7.08µM*
c1csc(CNc2nc3ccccc3n2CCN2CCOCC2)c1,-3.6%,·,10.9%,25.3%,?
